Common to all, as to assay: qHTS profiling for inhibitors of Plasmodium falciparum proliferation (AID 504749); also: nearly all actives have a fitted effect of over 60% in size
What all share (details): P. falciparum in erythrocytes, SYBR Green DNA, 72 h; series mostly up to 28.7 µM
For orientation: qHTS replaces the single test concentration by a dilution series.

One assay deals with P94_40. An outline of the steps: (§1)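 In a 72 h erythrocytic culture (37 C, humidified, 5% CO2) at 2.5% hematocrit and 0.3% starting parasitemia, compounds were tested; SYBR Green I in detergent lysis buffer stained parasite DNA overnight.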
The next assay has as its system PAD. In outline: as §1
For another assay, the system named is PC15. An outline of the steps: as §1
For a further assay, the system named is PC26. An outline of the steps: as §1
The next assay deals with PC49. In outline:
as §1

Another assay deals with SC27B. An outline of the steps:
as §1

The subject of a further assay is TAB109. An outline of the steps:
as §1

The next assay relates to TAB113. An outline of the steps:
as §1

The next assay relates to TAB165. An outline of the steps:
as §1

For the next assay, the system named is W2. An outline of the steps:
as §1

Data on 20 compounds can be found in PubChem BioAssay (NCATS).

Inconclusive results are not listed. Activity calls are given as the source filed them. Calls follow the shape of the dose curve; as a rule, active = well fitted inhibition curve with a large enough effect; inconclusive = small, poorly fitted or top-dose-only effect; inactive = flat fitted curve, though single readings scatter.
Potency is read from the fitted curve at half-maximal effect.

As to `CCOC(=O)c1ncn2c1CN(C)C(=O)c1cc(F)ccc1-2`, the Potency result with P94_40, with PAD, with PC15, in the assay with PC26, in the assay on PC49 and with SC27B was “inactive” throughout. Further, the Potency entry in the assay with TAB109, with TAB113, in the assay on TAB165 and in the assay on W2 was “inactive” throughout.
Regarding `Clc1ccccc1C(c1ccccc1)(c1ccccc1)n1ccnc1`, the Potency in the assay with P94_40 was 0.631 µM (active); in the assay with PAD it was 0.355 µM (active); in the assay on PC15, 1 µM (active); with PC26 it was 0.572 µM (active); in the assay on PC49, 1 µM (active); with SC27B, 0.398 µM (active). For the same compound, the Potency in the assay with TAB109 is 0.794 µM (active); in the assay with TAB113 it was 0.631 µM (active); in the assay with TAB165, 0.1 µM (active); in the assay with W2, 0.405 µM (active).
For the compound `CC(C)C(=O)Nc1ccc([N+](=O)[O-])c(C(F)(F)F)c1`, the Potency result in the assay on P94_40, in the assay on PAD, with PC15, with PC26, in the assay on PC49 and with SC27B was “inactive” each time. Also, the Potency entry in the assay on TAB109, with TAB113, with TAB165 and in the assay with W2 was “inactive” in each case.
On to `CN1C(C(=O)Nc2ccccn2)=C(O)c2ccccc2S1(=O)=O`, for which the Potency entry in the assay on P94_40, with PAD, in the assay on PC15, in the assay with PC26, with PC49 and in the assay on SC27B was “inactive” throughout. The Potency entry in the assay with TAB109, in the assay on TAB113, with TAB165 and with W2 was “inactive” each time.
Take `CC(=O)OCC(CCn1cnc2cnc(N)nc21)COC(C)=O`: the Potency result with P94_40, in the assay with PAD, with PC15, with PC26, in the assay with PC49 and with SC27B was “inactive” in each case. Besides, the Potency result with TAB109, in the assay on TAB113, in the assay with TAB165 and with W2 was “inactive” throughout.
Consider `Clc1ccc2nsnc2c1NC1=NCCN1`, for which the Potency entry in the assay with P94_40, with PAD, in the assay with PC15, in the assay with PC26, with PC49 and in the assay with SC27B was “inactive” in each case. The Potency result with TAB109, in the assay with TAB113, with TAB165 and in the assay on W2 was “inactive” throughout.
`CCC1(c2ccccc2)C(=O)NCNC1=O`: the Potency result with P94_40, with PAD, with PC15, in the assay on PC26, with PC49 and with SC27B was “inactive” in each case. For the same compound, the Potency entry in the assay on TAB109, in the assay on TAB113, in the assay on TAB165 and with W2 was “inactive” each time.
In the case of `CN(C)CCCN1c2ccccc2CCc2ccc(Cl)cc21`, the Potency result in the assay with SC27B was “inactive”. For the same compound, in the assay on W2, the Potency was 1.9 µM (active).
Take `COc1ccccc1OCCNCC(O)COc1cccc2[nH]c3ccccc3c12` (centres undefined): the Potency with P94_40 was 10 µM (active); in the assay on SC27B it was 12.6 µM (active); in the assay with TAB109, 10 µM (active); with TAB113 it was 10 µM (active); in the assay on W2, 4.78 µM (active).
Regarding `CC(C)NCC(O)COc1ccc(CCOCC2CC2)cc1` (centres undefined), the Potency entry in the assay with PC49 and in the assay with SC27B was “inactive” in each case. Besides, the Potency with W2 is 15.1 µM (active).
With `CC(C)NCC(O)c1ccc(O)c(O)c1` (centres undefined), the Potency result in the assay with P94_40, in the assay on PAD, with PC15, in the assay with PC49, in the assay on SC27B and in the assay on TAB109 was “inactive” each time. Moreover, the Potency entry in the assay on TAB113, in the assay on TAB165 and with W2 was “inactive” throughout.
For the compound `CCCCc1oc2ccccc2c1C(=O)c1cc(I)c(OCCN(CC)CC)c(I)c1`, the Potency in the assay with P94_40 is 3.55 µM (active); in the assay with PAD it was 6.31 µM (active); in the assay with PC15 it was 11.2 µM (active); with PC26, 9.53 µM (active); in the assay on SC27B it was 10 µM (active); with TAB109, 7.08 µM (active). In addition, the results for the Potency in the assay on TAB113, with TAB165 and with W2 were 12.6 µM (active), 3.16 µM (active) and 4.26 µM (active), respectively.
Consider `O=c1c(-c2ccc(O)cc2)coc2cc(O)cc(O)c12`, for which the Potency entry with P94_40, in the assay with PAD, in the assay with PC15, in the assay with PC49, in the assay on SC27B and in the assay with TAB109 was “inactive” in each case. In addition, the Potency entry in the assay on TAB113 and in the assay with TAB165 was “inactive” in each case.
Consider `CN(Cc1cnc2nc(N)nc(N)c2n1)c1ccc(C(=O)N[C@@H](CCC(=O)O)C(=O)O)cc1`, for which the Potency with P94_40 was 0.178 µM (active); in the assay with PC15 it was 0.224 µM (active); in the assay on PC49 it was 0.178 µM (active); in the assay on SC27B it was 0.178 µM (active). In addition, the Potency result in the assay with PC26, in the assay on TAB109 and in the assay on TAB165 was “inactive” throughout.
`Cc1ccc(C(=O)Nc2ccc(S(=O)(=O)O)c3cc(S(=O)(=O)O)cc(S(=O)(=O)O)c23)cc1NC(=O)c1cccc(NC(=O)Nc2cccc(C(=O)Nc3cc(C(=O)Nc4ccc(S(=O)(=O)O)c5cc(S(=O)(=O)O)cc(S(=O)(=O)O)c45)ccc3C)c2)c1`: the Potency result in the assay with P94_40, in the assay with PAD, in the assay on PC15, in the assay on PC26, in the assay with PC49 and with SC27B was “inactive” throughout. Moreover, the Potency result in the assay on TAB113, in the assay with TAB165 and with W2 was “inactive” throughout.
Regarding `O=C(Nc1ccc([N+](=O)[O-])cc1Cl)c1cc(Cl)ccc1O`, the Potency with PAD was 0.631 µM (active); with SC27B, 0.631 µM (active); with TAB113, 0.708 µM (active); in the assay on TAB165, 0.355 µM (active); in the assay on W2, 0.953 µM (active). Also, the Potency result with PC26 and in the assay with PC49 was “inactive” each time.
With `Clc1ccc2c(c1)C(N1CCNCC1)=Nc1ccccc1O2`, the Potency result in the assay with PC26 and with PC49 was “inactive” in each case. The Potency in the assay with W2 is 5.36 µM (active).
For the compound `Cn1c(=O)c2[nH]cnc2n(C)c1=O`, the Potency entry in the assay on P94_40, in the assay with PC15, in the assay on PC26, in the assay on PC49, with SC27B and in the assay on TAB109 was “inactive” in each case. Also, the Potency result in the assay on TAB113, in the assay with TAB165 and with W2 was “inactive” each time.
Consider `CC(CCc1ccc(O)cc1)NCCc1ccc(O)c(O)c1` (centres undefined), for which the Potency result in the assay on P94_40, in the assay on PAD, in the assay on PC26, in the assay with PC49, with SC27B and in the assay on TAB109 was “inactive” throughout. The Potency result in the assay with TAB113 and in the assay on TAB165 was “inactive” in each case.
`Nc1nc2c(ncn2COC(CO)CO)c(=O)[nH]1`: the Potency entry in the assay with P94_40, in the assay with PAD, with PC15, in the assay on PC26, in the assay on PC49 and in the assay with SC27B was “inactive” throughout. Also, the Potency result in the assay with TAB109, in the assay with TAB113, in the assay on TAB165 and in the assay with W2 was “inactive” each time.
